High-throughput results: PubChem BioAssay, several laboratories
NR2F2 inh: NR2F2 (human) inhibition, primary screen | P24468 | HEK293T NGFI-A luciferase reporter, luminescence | inhibition, % at 8.6 µM | actives 0.7% (n = 370,000) | AID 686940;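 active = inhibition above a per-plate cutoff, mean inhibition of test wells between control levels plus 3 SD, cut at about 38% in these data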;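 note: cells cotransfected with COUP-TFII expression vector driving the NGFI-A reporter; 0% = median of COUP-TF2 test wells and 100% = reporter-only cells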
Target sequence (P24468 whole entry, looked up): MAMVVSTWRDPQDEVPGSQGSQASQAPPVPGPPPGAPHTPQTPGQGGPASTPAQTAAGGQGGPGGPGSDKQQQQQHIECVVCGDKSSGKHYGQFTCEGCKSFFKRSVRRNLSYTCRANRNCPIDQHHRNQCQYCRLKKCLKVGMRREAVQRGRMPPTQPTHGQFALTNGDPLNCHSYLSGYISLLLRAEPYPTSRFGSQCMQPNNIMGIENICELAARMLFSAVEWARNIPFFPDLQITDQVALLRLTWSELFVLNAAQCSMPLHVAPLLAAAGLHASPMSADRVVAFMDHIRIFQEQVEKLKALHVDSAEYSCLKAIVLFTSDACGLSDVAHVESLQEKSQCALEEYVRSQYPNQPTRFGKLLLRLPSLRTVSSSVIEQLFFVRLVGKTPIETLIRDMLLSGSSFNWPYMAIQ
LRH-1 inv ag: suppresses constitutive activity of human LRH-1; O00482; HEK293T StAR-luciferase reporter, LRH-1 transfected, 24 h; inhibition, % at 3.6 µM; actives 0.13% (n = 360,000);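 active = inhibition above the mean inhibition of all tested compounds plus 3 SD, cut at about 73% in these data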;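 note: 0% = DMSO wells and 100% = reporter-only cells lacking LRH-1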
NCOA2 inhibitor: human SRC2 (NCOA2) inhibition; inhibition, % at 9 µM; HEK293 GAL4-SRC2 luciferase reporter, luminescence; AID 651957; Q15596; actives 0.17% (n = 370,000);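 active = inhibition above the mean inhibition of all tested compounds plus 3 SD, set per campaign, cut at about 52% in these data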;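 note: 0% = DMSO treated cells and 100% = cells given Gossypol at 36 µM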
Gli-Sufu antag: antagonists of Gli-Sufu signaling. Sufu-KO-LIGHT fibroblasts, Gli luciferase reporter luminescence. inhibition, % at 5 µM. actives 0.74% (n = 340,000);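 active = inhibition above about 55%, limit read from the data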;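 note: 0% = DMSO-treated cells and 100% = wells with medium but no cells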
SRC3 inh: inhibits human SRC3 coactivator. HEK293 GAL4-SRC3 luciferase reporter, luminescence. actives 0.17% (n = 360,000). inhibition, % at 3.6 µM. Q9Y6Q9. AID 588352;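 active = inhibition above a per-campaign cutoff, the mean of all compounds plus 3 SD, cut at about 60% in these data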;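 note: 0% = DMSO-treated cells and 100% = gossypol-treated cells at 36 µM; higher means less SRC3-driven luciferase light from the GAL4 reporter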
NCOA1 inh: human NCOA1 inhibition | inhibition, % at 3.6 µM | actives 0.12% (n = 360,000) | HEK293 GAL4-SRC1 luciferase reporter, luminescence | Q15788;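 active = inhibition above the campaign mean plus 3 SD, with each screening campaign given its own cutoff, cut at about 60% in these data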;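 note: 0% = DMSO treated cells and 100% = gossypol at 36 µM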
Gli-Sufu confirm: Gli-SUFU antagonism confirmation, single concentration; shares compounds with Gli-Sufu antag; Sufu-KO-LIGHT cells, Gli luciferase reporter, luminescence; inhibition, % at 5 µM; actives 40% (n = 2,500);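 active = mean inhibition at 5 µM reaching about 45%, limit read from the data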;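 note: plate controls were DMSO-treated cells for no effect and wells lacking cells for full effect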
Gli cytotox: cytotoxic in Gli-SUFU antagonist counter-screen. shares compounds with Gli-Sufu antag. Sufu-KO-LIGHT cells cytotoxicity, ATP luminescence. cytotoxicity, % at 5 µM. actives 32% (n = 2,500). AID 651994;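 active = mean cytotoxicity at 5 µM above about 25%, limit read from the data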;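 note: cells exposed to compound overnight for roughly 16 to 18 hours; plate controls were DMSO wells with cells for no effect and medium without cells for full effect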
Wnt3a cs: Wnt3a reporter inhibition counter-screen. shares compounds with Gli-Sufu antag. Wnt-LIGHT cells, Wnt3a-driven luciferase reporter, luminescence. inhibition, % at 6.25 µM. actives 20% (n = 2,500). AID 651995;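 active = mean inhibition above about 25%, limit read from the data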
VP16 Luc counter: VP16 inhibition counter-screen for COUP-TFII. inhibition, % at 8.5 µM. shares compounds with NR2F2 inh. actives 25% (n = 2,500). HEK293 Gal4-VP16 luciferase reporter, luminescence; in the data active = inhibition above about 13%
COUP-TFII conf: COUP-TFII (NR2F2) inhibition, confirmation assay; actives 45% (n = 2,500); HEK293 NGFI-A luciferase reporter, luminescence; shares compounds with NR2F2 inh; AID 687008; inhibition, % at 8.5 µM;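 active = mean inhibition over three repeats above a set limit taken from the earlier primary screen, cut at about 38% in these data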;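 note: 100% = cells given the luciferase reporter alone without the COUP-TF2 vector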
Numbers without * were called inactive; · = no result shown. Most compounds without a hit are left out; they make up all but 1.3% or so of the library.

SMILES	NR2F2 inh	LRH-1 inv ag	NCOA2 inhibitor	Gli-Sufu antag	SRC3 inh	NCOA1 inh	Gli-Sufu confirm	Gli cytotox	Wnt3a cs	VP16 Luc counter	COUP-TFII conf
C=CCn1c(NCCc2ccccc2)nc2c1c(=O)n(C)c(=O)n2C	22	24	25	4	35	23	·	·	·	·	·
Cc1ccc(C(C)C)c(OCc2ccc(C(=O)N/N=C/c3ccc(O)c(O)c3)cc2)c1	44*	-27	52	67*	9	-14	49*	29*	93*	19*	6
C[C@@H]1OC(C2CCCCC2)N(C)[C@H]2C[C@H]3c4[nH]c5c(-c6ccc7c(c6)OCO7)cccc5c4CCN3C[C@@H]12 (stereo partly drawn)	-10	·	22	·	·	·	·	·	·	·	·
O=S(=O)(c1ccc(Cl)cc1)N1CCN(c2ncnc3sccc23)CC1	47*	21	10	50	11	6	46*	21	35*	3	27
CCN(CC)c1nc(-c2ccccn2)nc(-c2ccccc2)c1C#N	41*	45	24	63*	32	13	25	12	10	1	11
Cc1ccc(C(=O)C[n+]2cc(-c3ccc(C)cc3)n3c2CCCCC3)cc1	46*	74*	17	88*	54	22	·	·	·	9	37
c1ccn2cc(-c3ccc4c(c3)OCCO4)nc2c1	6	-74	0	-54	-49	-65	·	·	·	·	·
CN(C)S(=O)(=O)Oc1cccc(C(=O)Nc2ccc(Cl)cc2)c1	45*	-86	-31	-11	-36	-40	·	·	·	-187	-12
NC(=O)c1c(-c2ccc(Cl)cc2Cl)csc1NC(=O)Cc1ccccc1	73*	15	10	56*	13	8	62*	21	6	-23	54*
CCOc1ccc([N+](=O)[O-])cc1CNC1CCCCCCC1	6	-3	10	52	10	13	21	7	-19	·	·
CCOC(=O)N1CCN(c2ncnc3c2[nH]c2ccc(F)cc23)CC1	64*	23	-23	76*	21	13	75*	27*	-6	-2	40*
c1ccc(-c2nnc(-c3ccccn3)c(-c3ccccn3)n2)nc1	-2	-2	-35	3	-2	5	·	·	·	·	·
Cn1c(=O)cc(OCCCC(=O)NCc2cccnc2)c2ccccc21	-16	12	-18	1	13	-23	·	·	·	·	·
COc1ccc(NS(=O)(=O)c2ccc(-c3coc(C)n3)cc2)cc1OC	52*	50	29	73*	27	5	73*	28*	51*	9	59*
O=C(NCCc1ccccc1)OCc1cn(Cc2ccccc2C(F)(F)F)nn1	-14	·	12	·	·	·	·	·	·	·	·
Cc1nc2ccccn2c1C(=O)NC1CCCc2ccccc21 (stereo not drawn)	42*	27	18	56*	19	19	32	4	11	4	37
CN1/C(=C/c2cccc[n+]2C)Sc2ccccc21	53*	35	-43	69*	28	20	86*	38*	36*	-5	48*
Cc1cc(C(=O)CSc2nc(N)cc(=O)[nH]2)c(C)n1-c1ccc(OC(F)F)cc1	53*	24	12	68*	17	-9	65*	38*	21	-2	54*
O=C(NC1CCN(Cc2ccccc2)CC1)c1cccc(S(=O)(=O)Nc2cc(C(F)(F)F)ccc2Cl)c1	21	0	22	23	17	1	·	·	·	·	·
Cc1nc2ccccc2n1Cc1ccc(Br)cc1	58*	38	28	62*	18	5	59*	28*	22	-12	50*
c1ccc(-c2ccc(C3=Nn4c(nnc4-c4ccccn4)SC3)cc2)cc1	5	·	-20	·	·	·	·	·	·	·	·
Cc1cc(C)nc(/N=C(\N)Nc2ccc(-c3ccccc3)cc2)n1	56*	29	8	67*	47	25	37	18	-95	4	35
O=C(NC1CCCCN(Cc2ccc(Cl)cc2)C1=O)c1c(F)cccc1F (stereo not drawn)	9	·	-12	·	·	·	·	·	·	·	·
CCCCOc1ncnc2c1[nH]c1ccc(F)cc12	56*	9	-4	58*	-2	3	56*	29*	12	-84	29
CCOC(=O)N1CCN(C(=O)c2cc(COc3ccc4ncccc4c3)on2)CC1	58*	27	30	67*	12	3	51*	23	23	-1	46*
SMILES	NR2F2 inh	LRH-1 inv ag	NCOA2 inhibitor	Gli-Sufu antag	SRC3 inh	NCOA1 inh	Gli-Sufu confirm	Gli cytotox	Wnt3a cs	VP16 Luc counter	COUP-TFII conf
Cc1nc2nc(-c3ccc(Cl)cc3)cn2nc1C	-20	-146	-99	-103	-65	-103	·	·	·	·	·
CC1(C)CC(N2CCCC2)=CC(=[N+]2CCCCCC2)C1	60*	69	13	83*	38	35	88*	34*	42*	14*	58*
O=C(CSc1n[nH]c(=O)n1-c1ccccc1)N1CCOCC1	9	0	-13	53	9	-7	22	11	15	·	·
CN(C)C(CNC(=O)c1ccc(Cl)c(S(=O)(=O)N2CCCCCC2)c1)c1ccccc1 (stereo not drawn)	63*	29	9	24	19	11	·	·	·	-1	35
COc1ccc2c3c([nH]c2c1)[C@]1(CCNC=O)Nc2ccccc2C1=NCC3	-1	·	·	·	·	·	·	·	·	·	·
COc1ccc(-c2c[n+]3c(n2-c2ccccc2)SCC3)cc1OC	-2	11	-22	-3	18	-6	·	·	·	·	·
O=c1c2ccccc2oc2ccc(C#CC3(O)CCCCC3)cc12	37	18	-16	28	26	34	·	·	·	·	·
COc1cc(C(=O)N2CCN(c3ncnc4sc(C)c(C)c34)CC2)cc(OC)c1OC	48*	34	-5	57*	9	13	54*	31*	-22	8	48*
COc1cccc(NC(=O)C2CCN(S(=O)(=O)c3ccc(N4CCCC4=O)cc3)CC2)c1	18	-3	-13	·	4	-1	·	·	·	·	·
CCN(CC)C(=O)CN(c1cc(Cl)ccc1OC)S(C)(=O)=O	-1	15	-25	51	6	-6	22	13	-5	·	·
